Results: paper PMC8769072, “Proteome‐scale mapping of binding sites in the unstructured regions of the human proteome” (Molecular Systems Biology, 2022)

B1: CACTIN, Q8WUQ7 (peptide)
chain: WRDMTTITEDEISKLR
B2: ANKRD62, A6NC57 (peptide)
chain: TVNEWAHLQEDTNSHI
B3: ESPL1, Q14674 (peptide)
chain: GPEAASGEWELLRLDS
B4: NCOR1, O75376 (peptide)
chain: SPNREWEVLQPAPHQV
B5: ATG13, O75143 (peptide)
chain: HDDFVMIDFKPAFSKD
B6: ATG2B, Q96BY7 (peptide)
chain: TENDDFAILFAPKAAM
B7: APOBR, Q0VD83 (peptide)
chain: MVEAGGLLEKWTLLEE
B8: KCNT1, Q5JUK3 (peptide)
chain: RGGGSVGSDVGQRLPV
B9: TRIM59, Q8IWR1 (peptide)
chain: TDTHWTDLTHLIEKLK
B10: APBB2, Q92870 (peptide)
chain: NLAPSDEESSWTTLSQ
B11: OSBPL3, Q9H4L5 (peptide)
chain: QGSRQDSWEVVEGLRG
B12: HIPK3, Q9H422 (peptide)
chain: VLASMKNTYEVLDFLG
B13: ATG2A, Q2TAZ0 (peptide)
chain: DGDTLDSDEFAILDAP
B14: CEP170B, Q9Y4F5 (peptide)
chain: WEDLEARINAENEVPI
B15: CC2D1A, Q6P1N0 (peptide)
chain: TAQQLETTTERWLVID
B16: TMEM132C, Q8N3T6 (peptide)
chain: WVWLGNEAELLESMGD
B17: RNF146, Q9NTX7 (peptide)
chain: LEDSFAHLQLSGDNTA
B18: ANKRD54, Q6NXT1 (peptide)
chain: QVDEVTDLLASFTSLS
B19: SP1, P08047 (peptide)
chain: ANGWQIISSSSGATPT
B20: PTPN6, P29350 (peptide)
chain: WEEFESLQKQEVKNLH
B21: TECPR1, Q7Z6L1 (peptide)
chain: GWDYGIGGGWDHISVR
B22: NUCB1, Q02818 (peptide)
chain: GWETVEMHPAYTEEEL
B23: ZNF487, B1APH4 (peptide)
chain: EWQHLDSAQRTPYRDM
B24: ZSCAN18, Q8TBC5 (peptide)
chain: HLGEWGHLDPAEENLK
B25: RIC1, Q4ADV7 (peptide)
chain: DLTESSSMVDGDWTMV
B26: SLC16A5, O15375 (peptide)
chain: PQALERADGSWAWVVL
B27: ZNF579, Q8NAF0 (peptide)
chain: RQEEKQVLLQADWTLL
B28: AKAP13, Q12802 (peptide)
chain: WATIEPAPDAASLLAS
B29: PCDHGC5, Q9Y5F6 (peptide)
chain: DFTFLRPLSVQQPTAL
B30: JAK2, O60674 (peptide)
chain: YELLTENDMLPNMRIG
B31: PNPLA6, Q8IY17 (peptide)
chain: FPSSGFTDLAEIVSRI

What was measured:
[1] = target: MAP1LC3A 2-121, Q9H492
[2] = target: MAP1LC3B 2-119, Q9GZQ8

Binder	selected by phage display [1]	selected by phage display [2]
B1	confidence 2 (active)	
B2	confidence 4 (active)	
B3	confidence 2 (active)	
B4	confidence 3 (active)	
B5	confidence 3 (active)	
B6	confidence 3 (active)	
B7	confidence 4 (active)	
B8	confidence 2 (active)	
B9	confidence 3 (active)	
B10	confidence 2 (active)	
B11	confidence 2 (active)	
B12	confidence 2 (active)	
B13	confidence 4 (active)	
B14	confidence 2 (active)	
B15	confidence 3 (active)	
B16	confidence 4 (active)	confidence 3 (active)

Binder	selected by phage display [1]	selected by phage display [2]
B17	confidence 3 (active)	
B18	confidence 3 (active)	
B19	confidence 4 (active)	
B20	confidence 2 (active)	
B21	confidence 2 (active)	
B22	confidence 2 (active)	
B23	confidence 2 (active)	
B24	confidence 2 (active)	
B25	confidence 4 (active)	confidence 4 (active)
B26	confidence 3 (active)	confidence 3 (active)
B27	confidence 2 (active)	
B28	confidence 3 (active)	
B29	confidence 3 (active)	
B30	confidence 2 (active)	confidence 2 (active)
B31	confidence 3 (active)	
